# Over roughly 8,300 sequences, “log2 fold change of degron read counts, EGFP-low vs EGFP+ sorted cells (limma voom), compound-induced degradation” has its median near -1.1; the highest 2% begin near 3.2. This excerpt belongs to a sample that is enriched for the highest values.
# Molecular target: T1, CRBN, Q96SW2
# T1 chain: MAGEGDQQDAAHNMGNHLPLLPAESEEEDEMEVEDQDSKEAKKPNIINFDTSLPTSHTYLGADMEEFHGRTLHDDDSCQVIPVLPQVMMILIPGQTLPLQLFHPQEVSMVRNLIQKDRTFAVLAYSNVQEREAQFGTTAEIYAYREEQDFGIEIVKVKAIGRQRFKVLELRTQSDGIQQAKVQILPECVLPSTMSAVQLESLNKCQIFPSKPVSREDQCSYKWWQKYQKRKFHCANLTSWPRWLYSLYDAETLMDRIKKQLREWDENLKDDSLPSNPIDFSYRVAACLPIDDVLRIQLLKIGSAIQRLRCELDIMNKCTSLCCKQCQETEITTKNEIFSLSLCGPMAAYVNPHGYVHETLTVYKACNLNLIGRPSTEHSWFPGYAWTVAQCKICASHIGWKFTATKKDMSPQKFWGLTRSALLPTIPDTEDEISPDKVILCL
# Experiment: log2 fold change of degron read counts, EGFP-low vs EGFP+ sorted cells (limma voom), compound-induced degradation; higher = more compound-induced degradation of the degron-EGFP fusion; degrons are variants of IKZF1/3 zinc finger 2; compound dose not given here
# Conditions: Jurkat, 18 h
# Experimental: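 Pooled library of 8380 IKZF3 ZF2 degron mutants (positions 146-167 varied within the IKZF3 130-189 degron; only the varied core is printed, flanks not printed) fused to EGFP with IRES-mCherry, lentivirally expressed in Jurkat cells. mCherry+ cells were treated with one IMiD compound for 18 h (dose not stated) and FACS-sorted into EGFP-low and EGFP+ populations. Degron sequences were counted by NGS, and log2FC (EGFP-low vs EGFP+) was estimated by limma voom over 3 biological replicates.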
# [1] = compound: compound 19 (5-tert-butyl-thalidomide)
# [2] = compound: compound 22 (5-morpholino-thalidomide)
# [3] = compound: compound 33 (diphenyl IMiD analogue)
# 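Further: pooled lentiviral library of zinc finger degron-EGFP fusions in mCherry-positive Jurkat cells, FACS-sorted after compound exposure, with degron abundance counted by next-generation sequencing.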
Sequence,log2 fold change of degron read counts [1],log2 fold change of degron read counts [2],log2 fold change of degron read counts [3],log2 fold change of degron read counts (compound: thalidomide)
"FSCNQCGRCFTQKGNLLRHIKL [46F_47S_49N_50Q_52G_53R_54C_55F_67L_, Q9UKT9]",-2.78,-2.88,-2.83,-2.73
"FNCPQCGADFTQKGNLLRHIKL [46F_47N_49P_50Q_52G_53A_54D_55F_67L_, Q9UKT9]",-3.44,-3.57,-2.75,-3.69
"FFCNICGAEFTQKGNLLRHIKL [46F_47F_49N_50I_52G_53A_54E_55F_67L_, Q9UKT9]",1.77,1.94,0.373,-0.454
"FSCPICGHQFTQKGNLLRHIKL [46F_47S_49P_50I_52G_53H_54Q_55F_67L_, Q9UKT9]",-2.3,-3.17,-1.53,-1.82
"FSCNQCGRDFTQKGNLLRHIKL [46F_47S_49N_50Q_52G_53R_54D_55F_67L_, Q9UKT9]",-3.12,-4.04,-2.59,-2.97
"LFCNQCGFNCTQKGNLLRHIKL [46L_47F_49N_50Q_52G_53F_54N_55C_67L_, Q9UKT9]",-1.81,-1.88,-1.92,-1.45
"FECNQCGAHFTQKGNLLRHIKL [46F_47E_49N_50Q_52G_53A_54H_55F_67L_, Q9UKT9]",-2.49,-3.01,-2.49,-2.34
"FCCEICGAIFTQKGNLLRHIKL [46F_47C_49E_50I_52G_53A_54I_55F_67L_, Q9UKT9]",1.48,1.57,2.5,1.97
"FMCEICGAIFTQKGNLLRHIKL [46F_47M_49E_50I_52G_53A_54I_55F_67L_, Q9UKT9]",-1.18,-0.577,2.14,0.96
"FQCEICGAIFTQKGNLLRHIKL [46F_47Q_49E_50I_52G_53A_54I_55F_67L_, Q9UKT9]",-0.255,3.16,2.84,3.68
"FICDVCGASFTQKGNLLRHIKL [46F_47I_49D_50V_52G_53A_54S_55F_67L_, Q9UKT9]",-1.49,1.22,0.774,0.427
"FYCEVCGAHFTQKGNLLRHIKL [46F_47Y_49E_50V_52G_53A_54H_55F_67L_, Q9UKT9]",3.12,3.62,2.45,0.916
"FTCEVCGAHFTQKGNLLRHIKL [46F_47T_49E_50V_52G_53A_54H_55F_67L_, Q9UKT9]",-0.0867,0.738,1.47,2.04
"FACEVCGAHFTQKGNLLRHIKL [46F_47A_49E_50V_52G_53A_54H_55F_67L_, Q9UKT9]",3.16,0.662,0.411,-0.296
"FWCEVCGAHFTQKGNLLRHIKL [46F_47W_49E_50V_52G_53A_54H_55F_67L_, Q9UKT9]",3.1,3.92,1.96,0.936
"FVCEVCGAHFTQKGNLLRHIKL [46F_47V_49E_50V_52G_53A_54H_55F_67L_, Q9UKT9]",-0.244,1.53,1.35,1.87
"FRCEVCGAHFTQKGNLLRHIKL [46F_47R_49E_50V_52G_53A_54H_55F_67L_, Q9UKT9]",-1.19,-1.13,0.668,0.202
"LVCEICGFGCTQKGNLLRHIKL [46L_47V_49E_50I_52G_53F_54G_55C_67L_, Q9UKT9]",1.26,1.94,0.702,2.41
"FMCPICGHYFTQKGNLLRHIKL [46F_47M_49P_50I_52G_53H_54Y_55F_67L_, Q9UKT9]",-2.08,-2.18,-1.11,-1.8
"FWCDICGAPFTQKGNLLRHIKL [46F_47W_49D_50I_52G_53A_54P_55F_67L_, Q9UKT9]",2.91,2.32,1.2,-0.538
"FYCDICGAPFTQKGNLLRHIKL [46F_47Y_49D_50I_52G_53A_54P_55F_67L_, Q9UKT9]",3.86,3.56,2.02,0.27
"FQCDICGAPFTQKGNLLRHIKL [46F_47Q_49D_50I_52G_53A_54P_55F_67L_, Q9UKT9]",2.56,3.14,0.968,3.35
"FVCDICGAPFTQKGNLLRHIKL [46F_47V_49D_50I_52G_53A_54P_55F_67L_, Q9UKT9]",1.63,3.29,1.93,2.61
"FFCDICGADFTQKGNLLRHIKL [46F_47F_49D_50I_52G_53A_54D_55F_67L_, Q9UKT9]",-0.121,-0.935,-2.01,-2.27
"FFCDICGAPFTQKGNLLRHIKL [46F_47F_49D_50I_52G_53A_54P_55F_67L_, Q9UKT9]",3.92,3.16,1.06,-0.36
"FCCDICGAPFTQKGNLLRHIKL [46F_47C_49D_50I_52G_53A_54P_55F_67L_, Q9UKT9]",2.7,2.21,0.465,0.477
"FMCNICGAVFTQKGNLLRHIKL [46F_47M_49N_50I_52G_53A_54V_55F_67L_, Q9UKT9]",-1.55,-0.801,1.53,0.369
"FFCEICGHNFTQKGNLLRHIKL [46F_47F_49E_50I_52G_53H_54N_55F_67L_, Q9UKT9]",-2.59,-3.18,-2.38,-2.84

# Reference: the supplement of paper PMC12645437, “Orthogonal IMiD-Degron Pairs Induce Selective Protein Degradation in Cells” (ACS Chemical Biology, 2025)
